This is an account of results in PubChem BioAssay.

SMILES strings stand for the structures. The list shows a part of the results. Calls of active or inactive are those of the source.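 Rule for the calls, unless noted: active = GFP response above 150% of the DMSO level; inconclusive = fewer than 70 events counted for a yeast strain; inactive = the rest.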

Assay [1] can be described thus: hit retest on RPL19A-GFP reporter strain – cell-based, S. cerevisiae, flow cytometry, cherry picks, mother/daughter gates, confirmation (AID 2270;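 active = GFP response below 50% of the DMSO control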). The note with it: 3 h, at 10 µM, stronger effect = lower value, 100 = same GFP as DMSO wells. Background: In flow cytometry, cells or beads pass a laser one at a time.
Assay [2] is described as follows: yeast TOR pathway reporter LAP4-GFP change – cell-based, cherry picks, flow cytometry, mother/daughter gates, confirmation (AID 2271;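 active = GFP response above 150% of the DMSO control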;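 note: ratio of sample to DMSO plate mean so 100% equals DMSO level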). Particulars: S. cerevisiae LAP4-GFP strain, 3 h, at 10 µM, stronger effect = higher value, 100 means same as DMSO control.
Assay [3] can be described thus: TOR pathway reporter MEP2-GFP, retest of hits – S. cerevisiae, flow cytometry GFP, cherry picks, confirmation (AID 2272;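 active = GFP response above 150% of the DMSO control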;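 note: ratio of well signal to plate DMSO mean so 100% equals DMSO level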). Particulars: S. cerevisiae MEP2-GFP strain, 3 h, at 10 µM, stronger effect = higher value.
Assay [4] can be described thus: yeast AGP1-GFP fluorescence change, single-dose – cell-based, flow cytometry, S. cerevisiae, cherry picks, confirmation (AID 2273).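 Note: median GFP channel fluorescence over the whole cell population gate.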 Particulars: S. cerevisiae AGP1-GFP strain, 3 h, at 10 µM.
Assay [5] is described as follows: TOR pathway CIT2 reporter hit retest – S. cerevisiae, GFP fusion, cherry picks, mother/daughter gates, confirmation (AID 2274). The note with it: S. cerevisiae CIT2-GFP strain, flow cytometry, 3 h, at 10 µM, stronger effect = higher value.
The nature of assay [6]: green-channel fluorescence artefact in S. cerevisiae – s288c strain, artefact control for yeast TOR pathway GFP screen, dose response (AID 2757;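 active = fluorescence span over the dose series, or activity score, above about 33, limit read from the data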;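 note: thousands of bead-calibrated equivalent soluble fluorophore molecules from median cell fluorescence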). The note with it: 520 nm autofluorescence, flow cytometry, 3 h, at 33 µM, stronger effect = higher value, zero means same as solvent-only cells.
[7] abbreviates: measured here: daughter cell gate.
Where [8] appears, read: measured here: mother cell gate.
The mark [9] stands for this setting: measured here: mother cell gate response.
[10] abbreviates: measured here: daughter cell gate response.

In the case of `Cc1ccc(C2CCN(C(=S)Nc3cccc(Cl)c3)C2)cc1` (configuration not stated), the GFP response vs DMSO in assay [1] was 96.2% (inactive); in assay [1] (setting [7]), 95.7%; in assay [1] (setting [8]), 97.4%; in assay [3], 97.5% (inactive). In addition, the GFP response relative to DMSO in assay [2] was 119% (inactive). Moreover, the GFP response, % of DMSO was 93.2% (inactive) in assay [4], 92.1% (inactive) in assay [5], 90.9% in assay [5] (setting [7]) and 95.6% in assay [5] (setting [8]).

As for `N#C/C(=C/c1ccc(N2CCOCC2)o1)c1ccc(Cl)cc1`, the GFP response vs DMSO in assay [1] is 96.8% (inactive); in assay [1] (setting [7]), 93.4%; in assay [1] (setting [8]), 91.5%; in assay [3] it was 104% (inactive). In addition, the GFP response relative to DMSO in assay [2] is 109% (inactive). The GFP response, % of DMSO in assay [4] is 95.8% (inactive); in assay [5], 104% (inactive); in assay [5] (setting [7]), 108%; in assay [5] (setting [8]) it was 96.8%.

For `O=C1C=CC(=O)N1c1cccc(-c2ccccc2)c1`, the GFP response vs DMSO is 70.2% (inactive) in assay [1], 84.3% in assay [1] (setting [7]), 59.1% in assay [1] (setting [8]) and 109% (inactive) in assay [3]. For the same compound, the values for the GFP response relative to DMSO in assay [2] and in assay [2] (setting [9]) were 220% (active) and 191%, respectively. Besides, the GFP response, % of DMSO in assay [4] is 104% (inactive); in assay [5], 86.1% (inactive); in assay [5] (setting [7]), 93.2%; in assay [5] (setting [8]) it was 70.8%.

For the compound `C/C(=N\Nc1ncnc2sc(C)c(C)c12)c1ccccn1`, the GFP response vs DMSO is 194% (inactive) in assay [1], 112% in assay [1] (setting [7]), 175% in assay [1] (setting [8]) and 967% (active) in assay [3]. Also, the GFP response relative to DMSO in assay [2] is 434% (active); in assay [2] (setting [9]), 395%. In addition, the GFP response, % of DMSO in assay [4] is 107% (inactive); in assay [5], 449% (active); in assay [5] (setting [7]), 118%; in assay [5] (setting [8]) it was 921%.

In the case of `COc1ccccc1-c1noc(-c2cccnc2)n1`, the GFP response vs DMSO is 95.3% (inactive) in assay [1], 93% in assay [1] (setting [7]), 95.4% in assay [1] (setting [8]) and 108% (inactive) in assay [3]. The GFP response relative to DMSO in assay [2] was 97.7% (inactive). The GFP response, % of DMSO in assay [4] is 96.6% (inactive); in assay [5], 95.8% (inactive); in assay [5] (setting [7]) it was 88.7%; in assay [5] (setting [8]), 82.6%.

On to `Cc1cccc(CS(=O)(=O)c2ncc(Cl)c(C(=O)Nc3nnc(C(C)C)s3)n2)c1`, for which the GFP response vs DMSO in assay [1] is 96.7% (inactive); in assay [3] it was 99.3% (inactive). In addition, the results for the GFP response relative to DMSO in assay [2], in assay [2] (setting [10]) and in assay [2] (setting [9]) were 106% (inactive), 108% and 105%, respectively. In addition, the GFP response, % of DMSO in assay [4] was 102% (inactive); in assay [5], 103% (inactive); in assay [5] (setting [7]), 99.3%; in assay [5] (setting [8]), 104%.

Consider `Cc1ccccc1NC(=O)COC(=O)c1cc(=O)c2ccccc2o1`, for which the GFP response vs DMSO was 99.7% (inactive) in assay [1], 104% in assay [1] (setting [8]) and 97.8% (inactive) in assay [3]. Besides, the GFP response relative to DMSO in assay [2] is 98.7% (inactive); in assay [2] (setting [10]), 98.7%; in assay [2] (setting [9]) it was 86%. Moreover, the GFP response, % of DMSO in assay [4] was 95.4% (inactive); in assay [5], 104% (inactive).

`CCCc1nn(C)c2c1C(c1cccnc1)C(C#N)=C(N)O2` (configuration not stated): the GFP response vs DMSO in assay [1] was 101% (inactive); in assay [1] (setting [7]) it was 106%; in assay [3] it was 97.8% (inactive). In addition, the GFP response relative to DMSO in assay [2] is 97.4% (inactive). Moreover, the GFP response, % of DMSO in assay [4] was 98.3% (inactive); in assay [5] it was 111% (inactive).

As to `C/C(=N\NC(=O)c1ccc(Cl)c(Cl)c1)c1ccccn1`, the GFP response vs DMSO in assay [1] is 104% (inactive); in assay [1] (setting [7]), 96.4%; in assay [1] (setting [8]) it was 88.5%; in assay [3] it was 118% (inactive). Further, in assay [2], the GFP response relative to DMSO is 269% (active). Also, the GFP response, % of DMSO was 127% (inactive) in assay [4], 114% (inactive) in assay [5], 97.6% in assay [5] (setting [7]) and 99.3% in assay [5] (setting [8]).

Turning to `CCC(=O)Nc1ccc(NC(=O)c2cc3ccccc3o2)c(OC)c1`, the figures for the GFP response vs DMSO in assay [1] and in assay [3] were 100% (inactive) and 101% (inactive), respectively. For the same compound, the GFP response relative to DMSO in assay [2] was 94.4% (inactive); in assay [2] (setting [10]) it was 95.9%; in assay [2] (setting [9]), 96.2%. For the same compound, the GFP response, % of DMSO was 100% (inactive) in assay [4], 94.4% (inactive) in assay [5], 95.6% in assay [5] (setting [7]) and 88.2% in assay [5] (setting [8]).

On to `O=C(O)CCC(=O)OCC1CCCCC1`, for which the GFP response vs DMSO is 96.7% (inactive) in assay [1], 97.6% in assay [1] (setting [7]), 95.6% in assay [1] (setting [8]) and 103% (inactive) in assay [3]. Moreover, the GFP response relative to DMSO in assay [2] was 104% (inactive). The GFP response, % of DMSO is 99.3% (inactive) in assay [4], 98.6% (inactive) in assay [5], 95.8% in assay [5] (setting [7]) and 94.9% in assay [5] (setting [8]).

With `Cc1ccc(-c2nn(C(C)(C)C)c3ncnc(N)c23)cc1`, the GFP response vs DMSO in assay [1] is 46.7% (active); in assay [1] (setting [7]) it was 43.7%; in assay [1] (setting [8]), 46.7%; in assay [3], 116% (inactive). Further, the GFP response relative to DMSO in assay [2] is 175% (active). In addition, the GFP response, % of DMSO in assay [4] is 95.7% (inactive); in assay [5] it was 45.8% (inactive); in assay [5] (setting [7]) it was 62.1%; in assay [5] (setting [8]) it was 43.5%. Further, the fluorescence change (kMESF span) in assay [6] was -0.9 (inactive).

In the case of `CCCc1[nH]nc2c1C(c1ccc(OC(=O)N3CCOCC3)c(OC)c1)C(C#N)=C(N)O2` (configuration not stated), the GFP response vs DMSO in assay [1] is 100% (inactive); in assay [1] (setting [7]), 101%; in assay [1] (setting [8]), 95.4%; in assay [3] it was 100% (inactive). Further, in assay [2], the GFP response relative to DMSO was 102% (inactive). Moreover, the GFP response, % of DMSO is 97.8% (inactive) in assay [4], 97.8% (inactive) in assay [5], 89.9% in assay [5] (setting [7]) and 97.7% in assay [5] (setting [8]).

For `O=C1C=C(c2ccc(Cl)cc2)C(=O)N1Nc1ccccc1`, the GFP response vs DMSO is 61.9% (inactive) in assay [1], 89.1% in assay [1] (setting [7]), 51.9% in assay [1] (setting [8]) and 113% (inactive) in assay [3]. Also, the GFP response relative to DMSO in assay [2] is 96.2% (inactive); in assay [2] (setting [9]) it was 81.9%. Moreover, the GFP response, % of DMSO in assay [4] was 102% (inactive); in assay [5], 66.5% (inactive); in assay [5] (setting [7]), 99.7%; in assay [5] (setting [8]), 53.7%. The fluorescence change (kMESF span) in assay [6] was 0.3 (inactive).

Take `COc1cccc(/C(C)=N/NC(=O)c2ccc(N(C)C)cc2)c1`: the GFP response vs DMSO was 99.7% (inactive) in assay [1], 96.5% in assay [1] (setting [7]), 99.7% in assay [1] (setting [8]) and 99.5% (inactive) in assay [3]. Moreover, in assay [2], the GFP response relative to DMSO is 93% (inactive). The GFP response, % of DMSO is 98.9% (inactive) in assay [4], 102% (inactive) in assay [5], 102% in assay [5] (setting [7]) and 89.8% in assay [5] (setting [8]).

Regarding `CCc1nnc(NC(=O)c2nc(S(=O)(=O)Cc3ccccc3)ncc2Cl)s1`, the GFP response vs DMSO in assay [1] is 94.9% (inactive); in assay [1] (setting [7]), 95.9%; in assay [1] (setting [8]), 91.4%; in assay [3], 103% (inactive). For the same compound, the GFP response relative to DMSO in assay [2] is 98.9% (inactive). For the same compound, the GFP response, % of DMSO in assay [4] is 97.3% (inactive); in assay [5], 101% (inactive); in assay [5] (setting [7]), 103%; in assay [5] (setting [8]), 97.1%.

With `CCc1ccc(C2CC(c3ccco3)=NN2S(C)(=O)=O)cc1` (configuration not stated), the GFP response vs DMSO in assay [1] was 108% (inactive); in assay [1] (setting [7]), 108%; in assay [1] (setting [8]), 101%; in assay [3] it was 180% (active). The GFP response relative to DMSO in assay [2] is 131% (inactive). Further, the figures for the GFP response, % of DMSO in assay [4] and in assay [5] were 108% (inactive) and 188% (active), respectively.
